# Screening results deposited in PubChem by National Center for Advancing Translational Sciences (NCATS).
# DT40 TDP1 no CPT: qHTS for Inhibitors of human tyrosyl-DNA phosphodiesterase 1 (TDP1): qHTS in cells in absence of CPT; DT40 Tdp1-/- hTDP1 cells, no CPT, ATP luminescence, 48 h; Potency, µM (titrated, usually from 46.2 µM), inactives show top-dose activity change, negative = growth inhibition, usual class: inhibitors; 420,000 tested, 15% active; further: potency means the concentration at half of the fitted maximal effect; nearly all actives have a fitted effect of over 55% in size
#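 No-CPT arm: Tdp1-/-;hTDP1 DT40 cells (400/well) plus compounds, incubated ≥48 hr at 37 °C. Readout CellTiter-Glo luminescence.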
# TDP1 block: inhibitors of human tyrosyl-DNA phosphodiesterase TDP1; 350,000 tested, 0.28% active; AID 485290; Q9NUW8; recombinant TDP1, AlphaScreen DNA substrate cleavage; Potency, µM (doses to about 130 µM), without a hit: top-dose activity change, negative = inhibition, usual class: inhibitors; further: potency means the concentration at half of the fitted maximal effect; nearly all actives have a fitted effect of over 40% in size
# Target sequence (Q9NUW8 whole entry, looked up): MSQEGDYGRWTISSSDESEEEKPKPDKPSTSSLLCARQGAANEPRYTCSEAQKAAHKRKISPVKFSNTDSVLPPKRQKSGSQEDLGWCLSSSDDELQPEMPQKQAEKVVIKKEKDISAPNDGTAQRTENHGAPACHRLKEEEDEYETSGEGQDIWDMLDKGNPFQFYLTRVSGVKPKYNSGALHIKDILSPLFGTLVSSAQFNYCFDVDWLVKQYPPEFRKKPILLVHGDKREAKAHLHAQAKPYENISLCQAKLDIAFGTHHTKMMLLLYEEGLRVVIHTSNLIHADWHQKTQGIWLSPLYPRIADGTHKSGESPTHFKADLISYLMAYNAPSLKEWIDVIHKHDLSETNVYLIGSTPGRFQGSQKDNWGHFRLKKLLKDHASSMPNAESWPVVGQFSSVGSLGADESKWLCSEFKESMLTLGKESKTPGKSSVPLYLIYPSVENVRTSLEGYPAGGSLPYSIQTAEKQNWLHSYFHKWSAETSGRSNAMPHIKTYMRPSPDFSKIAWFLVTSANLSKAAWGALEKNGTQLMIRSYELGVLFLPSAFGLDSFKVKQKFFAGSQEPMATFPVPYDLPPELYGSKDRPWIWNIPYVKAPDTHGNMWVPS
#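 AlphaScreen read-out: signal falls as enzyme removes the 3' tyrosine-FITC from a 5'-biotinylated DNA oligo (15 nM, 5 min, RT). Enzyme was E. coli-made recombinant Tdp1 at 1 nM, exposed to compound for 15 min beforehand; beads 10 ug/ml, 10 min.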
# CtBP-E1A blk: blocks the CtBP interaction with E1A; activity change, % (no concentration beside the values); 340,000 tested, 0.49% active; AlphaScreen GST-E1A/His-CtBP binding, 1536-well; hits give low values; in the data active means activity change below about -65%; inconclusive means mostly about -30% to -63%
#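 In 5 uL wells, 23 nL compound meets equimolar GST-E1A and His-CtBP (5X stock 125 nM each) for 2 h, 37 °C. Beads (5X, 50 ug/mL) then 1 h, 37 °C, dark.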
# Six1-Eya2 inh: inhibitors of human Six1/Eya2 interaction | 360,000 tested, 0.56% active | AlphaScreen GST-Six1/His-Eya2 binding, biochemical; hits give low values | Q15475+O00167 | activity change, % (concentration not given with the values); in the data active means activity change below about -65%; inconclusive means mostly about -30% to -63%
#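 AlphaScreen with GST-Six1 and His-Eya2 (5X mix: 250 nM and 500 nM), glutathione donor and nickel acceptor beads; buffer 50 mM Tris pH 8.0, 300 mM NaCl, 1 mM TCEP; 1 h at 37 C in the dark.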
# IL1B secr inh: inflammasome signaling inhibition, IL-1 beta readout. THP-1 LPS/ATP IL-1B secretion, AlphaLISA, 16 h; hits give low values. 360,000 tested, 4.7% active. activity change, % at 57.5 µM; in the data active means activity change below about -50%; inconclusive means mostly about -30% to -49%
#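 Secreted IL-1B measured by AlphaLISA bead assay after 16 h compound exposure of THP-1 cells; compounds (final up to 57.5 uM) added 1 h before LPS (250 ng/mL) and ATP (1.25 mM) stimulation; lower signal means less secretion.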
# DT40 TDP1 CPT: DT40-hTDP1 cell growth loss with CPT | chicken DT40 Tdp1-/-;hTDP1 cells + 20 nM CPT, ATP luminescence, 48 h | Potency, µM (doses to about 46.2 µM), inactives show at the top dose activity change, negative = growth inhibition, usual class: inhibitors | 420,000 tested, 12% active; further: potency means the concentration at half of the fitted maximal effect; nearly all actives have a fitted effect of over 55% in size
#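 Cell growth measured by CellTiter-Glo luminescence after a minimum 48 h, 37 C compound exposure with 20 nM CPT in Tdp1-knockout DT40 cells stably expressing hTDP1, seeded 400/well; qHTS titration format.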
# * marks the source's active call; other numbers are inactive results; u = inconclusive; x = no result shown; [ ] = remark or other dose. This is a sample that favours compounds with a hit; in the whole collection about 18% have one here. Unless noted, the call rests on the fitted dose curve; in most records, active means well fitted curve in the direction sought with a large enough effect; inconclusive means small, poorly fitted or top-dose-only effect, or another doubt; inactive means no such curve, though single readings can be large; an effect the other way counts as inactive or inconclusive. On the % scale 0 is the no-effect control and ±100 the full control effect.
SMILES,DT40 TDP1 no CPT,TDP1 block,CtBP-E1A blk,Six1-Eya2 inh,IL1B secr inh,DT40 TDP1 CPT
COc1ccc(-n2ncc3c(N4CCN(c5cc(C)ccc5C)CC4)ncnc32)cc1,u,3%,-3,11,2,0%
CCN(CC)C(=O)[C@H]1CC(CC(=O)NC/C=C(\C)CCC=C(C)C)C(=O)N2CCc3c([nH]c4ccc(OC)cc34)[C@]12C (some centres not stated),u,5%[56.1 µM],-18,-23,-78*,u
Cc1[nH][nH]c(=O)c1C(c1ccc(O)c(Br)c1)c1c(C)[nH][nH]c1=O,u,x,-8,u,-73*,-27%
O=C(NCCc1ccccc1)C(=O)Nc1nccs1,8%,6%,0,7,0,3%
O=C(Nc1ccc2nn(-c3ccccc3)nc2c1)c1ccc2c(c1)OCO2,21µM*,x,-1,0,-12,16µM*
O=C1CCCN1CCCNC(=S)Nc1ccc(F)cc1,-7%,-7%,-6,3,0,2%
CS(=O)(=O)c1ccc([C@@H](O)[C@@H](COC(=O)CN)NC(=O)C(Cl)Cl)cc1,3.8µM*,x,x,x,x,6.7µM*
CC(C)C[C@H]1CN([C@@H](Cc2ccc(O)cc2)CN2CCC[C@@H]2CN2C(=S)NC[C@@H]2Cc2ccccc2)C(=S)N1CC1CCCCCC1,21µM*,x,-9,-9,-17,u
Cc1cc(N2CCC(C)CC2)nc(-n2nc(C)cc2C)n1,2.6µM*,3%,-7,2,1,2.6µM*
CC(=O)N1CCCC1c1nc2ccccc2n1Cc1ccc(F)cc1 (configuration not stated),-18%,3%,x,x,x,-25%
Nc1nc2c(ncn2CCC(CO)CO)c(=O)[nH]1,1.7µM*,x,x,x,x,0.67µM*
COc1ccc(-c2coc3c(C(=O)NCCc4ccccc4)cccc23)c(C)c1,16µM*,x,8,0,-28,16µM*
COc1ccc(NC(=O)c2c(C)oc3ccc(O)c(CN4CCC(C)CC4)c23)cc1,15µM*,-1%,x,x,x,10µM*
C(=Cc1c[nH]c2ccccc12)c1nccc2ccccc12,u,x,9,4,-82*,u
COc1ccccc1C(=O)Oc1ccc2c(c1)O/C(=C\c1ccncc1)C2=O,13µM*,5%,-17,-7,-1,-30%
Cc1ccc(NC(=O)CN(Cc2ccccc2)S(=O)(=O)c2ccc3nc(C)sc3c2)c(C)c1,u,6%,x,x,x,u
CCc1ccc(NC(=O)C(=O)NCC(O)c2ccccc2)cc1 (configuration not stated),-4%,0%,16,12,-10,-6%
O=C(CN1CCN(C(C(=O)Nc2ccc(Cl)cc2C(F)(F)F)c2ccccc2)CC1)NC1CC1 (configuration not stated),u,0%,2,0,u,u
CCOC(=O)c1c(-c2ccc(OCC)cc2)csc1NC(=O)CCN1C(=O)c2ccccc2C1=O,x,-1%,x,x,x,x
CCn1c(SCc2ccc(F)cc2Cl)nc(=O)c2c(C(=O)OC)cc(C3CC3)nc21,18µM*,5%,x,x,x,16µM*
Cc1ccc(C)c(NC(=S)N2CCC(NC(=O)c3cccc(F)c3)CC2)c1,-5%,-3%,3,16,5,10%
COc1cc(OC)c(N(C)C(=O)c2c(C)oc3ncnc(N4CCCCC4)c23)cc1Cl,16µM*,-1%,x,x,x,u
CCc1cc2c(NCCC(=O)O)ncnc2s1,-5%,5%,8,2,30,-1%
CCCS(=O)(=O)c1c(S(=O)(=O)CCC)c2ccc(C(N)=O)cn2c1C(=O)c1ccc(F)cc1,-3%,5%,5,4,27,4%
C=CCC[C@@H](Cc1ccc(F)cc1)C(=O)OC[C@@H]1CCCN1C(=O)[C@@H](CC=C)CC(=O)N(CCO)Cc1ccccc1,18µM*,2%,0,-13,-73*,16µM*
SMILES,DT40 TDP1 no CPT,TDP1 block,CtBP-E1A blk,Six1-Eya2 inh,IL1B secr inh,DT40 TDP1 CPT
CS(=O)(=O)c1ccc(Cl)c(NC(=O)COC(=O)CCc2c[nH]c3ccccc23)c1,-18%,5%,0,-10,10,u
CCCN(CCC)CCNC(=O)c1cc2c(-c3ccccc3F)nn(C)c2s1,u,5%,-10,13,-92*,u
CCOC(=O)CC(=O)CSc1nc2ccc(C)cc2cc1C#N,0.73µM*,-2%,-13,-8,6,1.2µM*
COc1ccccc1CNC(=O)COC(=O)c1cccc(S(=O)(=O)N2CCCCC2)c1,2%,0%,-5,8,3,1%
O=C(NNC(=O)C12CC3CC(CC(C3)C1)C2)c1ccccc1F,-5%,16%,-2,-3,0,5%
COc1ccc(CNc2ncnc3cc(OC)c(OC)cc23)cc1OC,-5%,x,-11,-8,54,4%
COc1ccc(-c2cc(=S)ss2)cc1,u,x,x,x,x,19µM*
Cc1ccc(C(=O)NCC(c2ccco2)S(=O)(=O)c2ccc(Cl)cc2)cc1C (configuration not stated),21µM*,-3%,x,x,x,16µM*
COC(=O)c1ccc(Cn2c(SCc3cccc(C)c3)nc3ccncc32)cc1,16µM*,6%,x,x,x,u
CCCN=C1N(CC)C[C@@H]2[C@@H]3C(=O)N(C)C(=O)[C@@H]3[C@](Cc3ccccc3)(C(=O)OC)N12,-2%,x,-5,6,10,-13%
COc1ccc(NC(=O)CN2CCN(c3nc(-c4cccc(OC)c4)cs3)CC2)cc1,u,5%,-7,-11,-9,u
